The text below walks through data of the OligoGym collection.
Further: reference of the scale not given here.

One assay concerns the target TCEANC2. Briefly: pooled miR-30 sensor sort-seq; sequence = guide strand. As to conditions: shRNA.
As to TACAACCACAACTCTCTTCAGA, the sensor-assay potency score (higher = more potent) was -0.694. Sequence TTGATCAGGAAGCTCCAGCATA showed a sensor-assay potency score (higher = more potent) of -0.895. TTGAGTTTCAGTTACCTGCAGG showed a sensor-assay potency score (higher = more potent) of -0.555. The sequence TTCTACAACCACAACTCTCTTC displayed a sensor-assay potency score (higher = more potent) of -0.1.

For TTTTCTTCTTTAATTCTTGTAA, the sensor-assay potency score (higher = more potent) was -0.255. TATAGTAGTAACTTCATCTGAC registered a sensor-assay potency score (higher = more potent) of 0.875.

Another assay deals with TCERG1. The assay is described as above. As to conditions: shRNA.
On to TTGTGCTTGCACTTGTGCCTGG, for which the sensor-assay potency score (higher = more potent) stood at 0.389. Sequence TGGATCGACAGCATTGTCGGAG registered a sensor-assay potency score (higher = more potent) of -0.29. Still for that read-out and setting: under TTTATTATCGTCTCTCTTCCGT stands 0.45. For TATCAGACCATGACACATCTGA, the sensor-assay potency score (higher = more potent) stood at 0.29.

TTGCTTTGAATCTTGAATCTTT gave a sensor-assay potency score (higher = more potent) of 0.533. As to TTCTGATTGCTGAATAACCTTA, the sensor-assay potency score (higher = more potent) is -0.804. Sequence TTGTCTTTTACTTTGCTCCATC came in with a sensor-assay potency score (higher = more potent) of -0.934. Same read-out and setting: under TTGATGAACTATCTACTGCTTT stands -0.0553. Sequence TTAATCTTCTCTTCTAACTTTT came in with a sensor-assay potency score (higher = more potent) of -0.478. In turn, TACATACTGATCAAACACCTGT gave a sensor-assay potency score (higher = more potent) of 0.349.

On to TTATTATCGTCTCTCTTCCGTT, for which the sensor-assay potency score (higher = more potent) was -0.906. Regarding TGAATCTTGAATCTTTAGCATG, the sensor-assay potency score (higher = more potent) was -1.15.
